Screening results from PubChem BioAssay.
tim23-1 inh: growth inhibitors of tim23-1 mutant yeast; inhibition, % at 20 µM; 1.3% of 330,000 active; AID 463212; S. cerevisiae tim23-1 growth, BacTiter-Glo luminescence, 24 h;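 active means growth inhibition of the mutant yeast at or above 50%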;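 further: temperature-sensitive mutant grown at 25 °C; plate controls were DMSO-treated mutant yeast for no effect and medium wells lacking yeast for full effect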
tim10-1 inh: inhibits growth of tim10-1 mutant yeast; S. cerevisiae tim10-1 ts strain growth, BacTiter-Glo, 24 h; inhibition, % at 20 µM; 2.2% of 330,000 active; AID 463190;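 active means inhibition of at least 40%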;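 further: mutant grown at 25 °C; 0% = DMSO wells with yeast and 100% = wells holding no yeast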
PfHsp90 yeast 2: growth inhibition of yeast expressing Plasmodium Hsp90. S. cerevisiae expressing PfHsp90, BacTiter-Glo ATP, 48 h; yeast lacking PDR1 and PDR3 efflux regulators. AID 504621. 0.32% of 310,000 active. inhibition, % at 9.4 µM;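 active means every replicate shows inhibition above about 80%, whatever the replicate mean, limit read from the data; inconclusive means mean inhibition reaches the set limit but some replicate falls short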;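 further: 0% = DMSO neutral controls and 100% = 20 µM radicicol positive controls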
NALP1 inh: inhibitors of NALP1 inflammasome in yeast; S. cerevisiae NALP1/ASC/caspase-1 growth, X-gal OD620, 72 h; inhibition, % at 10 µM; 0.61% of 280,000 active; in the data active means inhibition mostly above about 24%, no sharp cut-off; inactive means mostly below about 32%
SKKanGAS inh: blocks kanamycin growth of S. pyogenes SKKanGAS strain; BacTiter-Glo, 6 h; inhibition, % at 7.5 µM; 1.3% of 300,000 active;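 active means mean replicate score, as percent of positive control median, at least 50; inconclusive means mean below 50 but one replicate at or above 50; inactive means mean and every replicate below 50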;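 further: strain carries kanamycin resistance gene driven by streptokinase promoter and grows in 40 µg/ml kanamycin; loss of luminescence reflects streptokinase promoter inhibition or plain growth inhibition; 0% = median of DMSO wells and 100% = positive control at its reference dose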
TIM10 inh: growth inhibitors of TIM10 yeast strain. AID 463195. S. cerevisiae TIM10 strain growth, BacTiter-Glo luminescence, 24 h. 1.4% of 330,000 active. inhibition, % at 10 µM;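 active means inhibition of 40% or more at the single tested concentration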;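 further: wild-type TIM10 isogenic control strain grown at permissive 25 °C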
tim10-1 conf: confirmation of tim10-1 mutant yeast growth inhibitors; shares compounds with tim10-1 inh; S. cerevisiae tim10-1 ts strain growth, BacTiter-Glo, 24 h; inhibition, % at 20 µM; 56% of 7,400 active;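 active means inhibition of yeast growth at or above a set limit in either of two repeat tests at 20 µM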;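 further: tim10-1 mutant grown at permissive 25 °C to find synthetic lethal compounds; 0% = DMSO yeast wells and 100% = medium wells without yeast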
tim10 confirm: confirmation of TIM10 yeast growth inhibitors | AID 463215 | shares compounds with TIM10 inh | 63% of 4,600 active | inhibition, % at 10 µM | S. cerevisiae tim10 strain growth, BacTiter-Glo luminescence, 24 h;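 active means inhibition of yeast growth at or above a set limit in either of two replicates at 10 µM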;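 further: this counterscreen used the strain with wild-type TIM10; 0% = yeast with DMSO and 100% = medium wells lacking yeast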
* hit, by the source's call; ? = inconclusive; . = no result given. An excerpt weighted towards active compounds, which were near 4.8% of everything screened.

SMILES	tim23-1 inh	tim10-1 inh	PfHsp90 yeast 2	NALP1 inh	SKKanGAS inh	TIM10 inh	tim10-1 conf	tim10 confirm
Cc1ccccc1NC(=O)c1cccc(C(=O)Nc2ccccc2C)n1	11	-7	-19	12	11	-8	.	.
CCOc1ccc(N2CC(C(=O)NCc3cccc(C)c3)CC2=O)cc1 (stereo not given)	9	7	14	21	1	4	.	.
Cc1ccnn2cc3c(=O)n(C)c(=O)n(C)c3c12	41	53*	.	-3	-4	72*	51*	-9
O=C(O)CCCN1C(=O)/C(=C\c2ccccc2OCc2ccccc2)SC1=S	27	6	12	-4	?	14	.	.
O=C(COC(=O)c1cc2ccccc2oc1=O)c1cccc([N+](=O)[O-])c1	22	12	-21	36	6	-3	.	.
O=C(CSc1ncc(C(=O)O)n1-c1ccc(F)cc1)NCc1ccc2c(c1)OCO2	-6	-3	-2	-14	0	-6	.	.
O=C(/C=C/c1ccc(-c2ccccc2)o1)c1ccccc1	38	40	-5	.	-9	54*	59*	48*
Cc1ccccc1NC1=C/C(=N\S(=O)(=O)c2cccs2)c2ccccc2C1=O	23	82*	-14	-9	90*	67*	77*	54*
CCN1C[C@@H]2[C@@H]3C(=O)N(Cc4ccccc4)C(=O)[C@@H]3[C@](C)(C1=O)N2C(=O)c1ccc(Cl)c(Cl)c1	.	.	-10	.	.	.	.	.
Cc1ccc(NS(=O)(=O)c2ccc(-c3cnc(C4CC4)o3)cc2)cc1	27	40*	-8	12	-17	-15	-11	.
COc1ccc(C(=O)Nc2ccccc2C(=O)Nc2ccccn2)cc1	45	43*	24	8	3	17	24	.
O=C(CCl)N(c1ccccc1)c1c[nH]c2ccccc12	24	23	-12	6	-2	20	.	.
COc1cccc(N2CCN(C3CC(=O)N(c4ccc(Cl)c(Cl)c4)C3=O)CC2)c1 (stereo not given)	4	55*	-37	13	11	41*	31*	40*
O=[N+]([O-])c1ccc(-[n+]2ccc3ccccc3c2)c([N+](=O)[O-])c1	49	58*	-13	.	6	50*	52*	52*
C(=N/Nc1nc(-c2ccccc2)cc(-c2ccccc2)n1)/c1cccnc1	34	25	19	10	7	18	.	.
CCCn1c(N2CCC(Cc3ccccc3)CC2)nc2c1c(=O)[nH]c(=O)n2C	-43	-46	-51	24	1	-310	.	.
COc1ccc(C(=O)/C=C/c2ccc(OC3CSC3)cc2)cc1OC	30	42*	10	-6	-3	42*	28	10
O=C(NC1CCCC1)c1cccc(Oc2ccccc2)c1	38	46*	-14	2	-5	42*	26	32*
Cc1nnc(SCC2=C(C(=O)O)N3C(=O)C(NC(=O)Cc4ccccc4)C3SC2)s1 (stereo not given)	8	7	8	.	.	-8	.	.
COc1ccc(C(=O)Nc2cc(C(=O)c3ccccc3)c(C)oc2=O)cc1	45	66*	117*	-4	-3	60*	70*	43*
COc1cccc(C(=O)NOCc2ccc(C)cc2)c1OC	1	0	-13	.	.	-3	.	.
Cc1cccc(OCCC(=O)OCC(=O)N2CCc3ccccc32)c1	22	15	.	-2	-17	3	.	.
O=c1[nH][nH]c(-c2ccccc2)c1C=Nc1ccc(OC(F)(F)F)cc1	47	42*	.	8	-4	41*	37*	37*
COc1ccc(-c2cn3c(C)c(C(=O)Nc4ccncc4)sc3n2)cc1	9	6	12	-25	-2	1	.	.
Cc1nn2c(-c3ccc(F)cc3)ccnc2c1Br	21	9	5	20	-1	9	.	.
SMILES	tim23-1 inh	tim10-1 inh	PfHsp90 yeast 2	NALP1 inh	SKKanGAS inh	TIM10 inh	tim10-1 conf	tim10 confirm
CCOC(=O)C1=C(COC(=O)/C=C/c2cccc([N+](=O)[O-])c2)NC(=O)NC1C (stereo not given)	3	0	-46	.	6	-1	.	.
N#CC1(C#N)[C@@H](C(=O)C23CC4CC(CC(C4)C2)C3)C12CCOCC2	31	57*	15	8	-5	44*	48*	-6
CCC(=O)Nc1cccc(C(=O)/C=C/c2cccs2)c1	35	46*	-7	19	2	42*	24	18
CCOc1ccc(N2C(=O)CC(N)C2=O)cc1 (stereo not given)	40	73*	-19	94*	.	72*	69*	70*
CCOC(=O)c1c(N2C(=O)CC(Sc3ccccc3C(=O)O)C2=O)sc2c1CCCC2 (stereo not given)	31	54*	22	-4	-6	43*	44*	40*
O=C(/C=C/c1ccco1)Nc1ccc2c(c1)OCCO2	4	-27	-6	-9	.	-11	.	.
CCOC(=O)C1(S(=O)(=O)c2ccc(Cl)cc2)CCN(Cc2ccc(Cl)cc2)CC1	49	48*	0	-6	12	42*	28	34*
COCCN1C(=O)N[C@@H](c2ccco2)C(C(=O)OC)=C1C	-5	-15	-2	.	4	-12	.	.
COc1ccc(-c2nc(-c3ccccn3)no2)cc1	46	49*	86*	2	.	36	56*	.
COc1ccc(-c2ccnc3nc(N4CCN(c5ccccc5)CC4)nn23)cc1	48	43*	.	37	7	47*	36*	26
COc1ccc(/C=C/C(=O)C23CC4CC(CC(C4)C2)C3)cc1CN1CCOCC1	38	46*	12	11	3	46*	38*	36*
COc1cccc2c1C(=O)c1c(O)c3c(c(O)c1C2=O)C[C@@](O)(C(C)=O)C[C@@H]3O[C@H]1C[C@H](N)[C@H](O)[C@H](C)O1	.	.	49	22	.	.	.	.
COc1cc(/C=C/C(=O)c2ccc(O)cc2)ccc1OCC#N	21	17	3	15	3	12	.	.
Cc1cc2ccccn2c1C(=O)c1ccc([N+](=O)[O-])o1	0	46*	.	-11	9	77*	30	91*
COc1ccc(C(=O)NCC(=O)OCn2nnc3ccccc3c2=O)cc1OC	-14	4	.	7	-3	2	.	.
O=[N+]([O-])c1cccnc1N1CCC(c2cc(-c3ccc(Cl)cc3)n[nH]2)CC1	14	43*	57	40*	73*	49*	37*	46*
CN1c2ccccc2-c2ccccc2S1(=O)=O	.	.	-48	.	.	.	.	.
